According to PubChem BioAssay AID687043 (Milwaukee Institute for Drug Discovery, 2013):
In all, about 16,000 compounds went through this assay and about 250 (1.6%) were called active. This excerpt belongs to a sample that is enriched for actives. A number with no mark means an inactive call.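 Rule for the calls: active = inhibition above the average over every tested compound plus 3 SD (cut at about 40% in these data); inactive = the rest.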

test system: Hepatitis C virus NS3 helicase; assay: compounds blocking NS3h DNA binding – biochemical, fluorescence polarization, ChemBridge library, primary screen (AID 687043); details: NS3h Cy5-dT15 DNA binding, at 100 µM, stronger effect = higher value

Compound	inhibition
CCOc1cc(C=C2C(=O)NC(=O)NC2=O)cc(Br)c1OCCOc1ccccc1C	51.3% (active)
Nc1ccc(Cc2ccc(N)c(Cl)c2)cc1Cl	7.3%
COc1cc(C)cc2oc(=O)c3c(c12)CCC3	-2.5%
COc1cccc(CN2CCN(Cc3ccccc3OC)CC2)c1	-10.1%
Cc1ccccc1CN1CCN(C(=O)COc2ccc(Cl)cc2)CC1	8.5%
